The values that follow come from PubChem BioAssay (Tox21).

Structures are written as SMILES. A number with no mark means an inactive call. Results filed as inconclusive are left out. The source made the active and inactive calls. Unless noted, the call rests on the fitted dose curve; in most records, active means well fitted curve in the direction sought with a large enough effect in the repeat runs; inconclusive means weak or mixed curves; inactive means no such curve, though single readings can be large; an effect the other way counts as inactive or inconclusive.

Assay [1] is described as follows: qHTS assay for small molecule agonists of the p53 signaling pathway (AID 651631; calls by dose curve; further: nearly all actives have a fitted effect of over 15% in size; further: potency means the concentration at half of the fitted maximal effect). The method in brief: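 Fluorescence intensity from cleaved LiveBLAzer B/G substrate (2 h, room temperature) served as the signal. Beforehand, HCT-116 reporter cells bearing p53 response elements were treated 16 h at 37 °C with DMSO-dissolved compounds.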
For orientation: Quantitative high-throughput screening tests each substance at several concentrations.

The nature of assay [2]: qHTS assay for small molecule agonists of the p53 signaling pathway - cell viability (AID 651633; calls by dose curve;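 further: p53RE-bla HCT reporter cells with a stable beta-lactamase p53 reporter; series mostly up to about 83 µM; nearly all actives have a fitted effect of over 30% in size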). The method in brief:
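p53RE-bla cells, seeded at 4,000 per well and rested 5 h at 37 C/5% CO2, received compounds in DMSO for 16 h at 37 C. CellTiter-Glo was then added, and luminescence was read after 30 min at room temperature to gauge cytotoxicity.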

Assay [3] in a line: qHTS assay to test for compound auto fluorescence at 590 nm (red) in HepG2 cells (AID 720674). In short, it runs like this:
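Compound auto-fluorescence is scored relative to Rose Bengal sodium, measured at 540/590 nm in live HepG2 cultures after 1 hr compound contact (37 C, 5% CO2).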

Assay [4] is described as follows: qHTS assay to test for compound auto fluorescence at 535 nm (green) in HepG2 cells (AID 720675).
The nature of assay [5]: qHTS assay to test for compound auto fluorescence at 460 nm (blue) in HEK293 cells (AID 720678). In short, it runs like this: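 Auto fluorescence in the blue band was quantified as triamterene equivalency. HEK293 cells were seeded at 2,000/well, dosed after a 4-5 hr attachment, and kept overnight at 37C before the 405/460 nm reading.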
Assay [6] is described as follows: qHTS assay to test for compound auto fluorescence at 590 nm (red) in HEK293 cells (AID 720679). In short, it runs like this:
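Autofluorescence equivalency to Rose Bengal sodium, 540/590nm, in HEK293 cells exposed overnight to 23 nL compound per well.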

The nature of assay [7]: qHTS assay for small molecule disruptors of the mitochondrial membrane potential - cell viability (AID 720634; calls by dose curve;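 further: human HepG2 liver cancer cells; series mostly up to about 83 µM; nearly all actives have a fitted effect of over 20% in size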). In short, it runs like this: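 Cytotoxicity was quantified from ATP content by CellTiter-Glo luminescence in the same wells as the MMP dye read-out. HepG2 (2,000 cells/well) were plated overnight and exposed to compounds for 1 hr at 37 C.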
The nature of assay [8]: qHTS assay for small molecule disruptors of the mitochondrial membrane potential (AID 720635). In short, it runs like this:
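HepG2 cells (2,000/well) attached overnight at 37C, then took compound for 1 hr at 37C, 5% CO2. Mito-MPS dye was added for 30 min; fluorescence was read at 490/535 nm (monomers) and 540/590 nm (aggregates).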

A short description of assay [9]: qHTS assay for small molecules that induce genotoxicity in human embryonic kidney cells expressing luciferase-tagged ATAD5 - cell viability (AID 651634; calls by dose curve; further: nearly all actives have a fitted effect of over 25% in size). The method in brief: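 Cytotoxicity counter-readout: after 15.5 hr compound treatment at 37C, live-cell protease activity in ATAD5-luciferase HEK293T cells measured by CellTiter-Fluor fluorescence, 30 min development at 37C.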

Assay [10] in a line: qHTS assay for small molecules that induce genotoxicity in human embryonic kidney cells expressing luciferase-tagged ATAD5 (AID 651632). Further: nearly all actives have a fitted effect of over 15% in size. In short, it runs like this: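 A rise in luciferase signal from ATAD5-tagged HEK293T cells marks genetic stress. Cells were exposed to compounds for 16 hr at 37C, 5% CO2, then luciferase was quantified after a 30 min room-temperature incubation with Amplite.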
On the % scale 0 is the no-effect control and ±100 the full control effect.

As for `CCOc1ccc2nc(N)sc2c1`, the Potency result in [1] and in [2] was “inactive” throughout. Also, the call in [3], in assay [4], in assay [5] and in [6] was inactive.

For `CC[C@H]1CC[C@H](NCc2cc3c(cc2OC)[C@H]2C[C@H]2C(=O)N3C)[C@H](c2ccccc2)N1`, in assay [1], the Potency was 6.86 µM (active). Moreover, the Potency result in assay [2], in assay [7] and in assay [8] was “inactive” throughout. Also, the result in assay [3], in assay [4], in [5] and in assay [6] was inactive.

On to `OCCN(CCO)CCN(CCO)CCO`, for which the Potency entry in assay [1], in [2], in assay [9], in assay [7] and in assay [8] was “inactive” throughout. The outcome in assay [3], in [4], in [5] and in [6] was inactive.

With `C1CCOC1`, the Potency entry in assay [1] and in assay [2] was “inactive” in each case. Moreover, the molecule was classed as inactive in assay [3], in assay [4], in assay [5] and in assay [6].

Regarding `C[C@@H](N)C(=O)O`, the Potency result in [1], in assay [2], in assay [9] and in [7] was “inactive” in each case. Moreover, the call in assay [3], in assay [4], in [5] and in assay [6] was inactive.

As to `CCN[C@H]1CN(CCCOC)S(=O)(=O)c2sc(S(N)(=O)=O)cc21`, the Potency result in assay [1], in [2], in assay [9], in assay [7] and in [8] was “inactive” in each case. Also, in assay [3], the fluorescence, relative to Rose Bengal is -0.145% [at 18.6 µM]. In assay [4], the fluorescence, % of fluorescein control was -0.244% [at 18.6 µM]. In addition, the fluorescence, % of triamterene in [5] is 0.009% [at 18.6 µM]. Also, in assay [6], the fluorescence, % of fluorescent control was 0.0594% [at 18.6 µM].

Consider `CN(C)CC[C@@H](c1ccc(Cl)cc1)c1ccccn1`, for which the Potency entry in assay [1], in assay [2], in assay [9], in assay [7] and in [8] was “inactive” each time. The outcome in assay [3], in assay [4], in assay [5] and in assay [6] was inactive.

In the case of `CC(=O)N[C@@H](CC(C)C)C(=O)O`, the Potency entry in assay [1], in [2], in assay [9], in assay [7] and in assay [8] was “inactive” throughout. Besides, the result in assay [3], in [4], in assay [5] and in [6] was inactive.

Regarding `COc1ccc(S(=O)(=O)Nc2nnc(CC(C)C)s2)cc1`, the Potency entry in [1], in assay [2], in assay [9] and in [7] was “inactive” throughout. Further, the outcome in assay [4], in assay [5] and in [6] was inactive.

With `CC(=O)Nc1ccc(C)c(Cl)c1`, the Potency entry in assay [1], in [2], in assay [9] and in assay [7] was “inactive” throughout. Further, the result in assay [4], in assay [5] and in [6] was inactive.

For `O=C(O)c1ccccc1Nc1cc(Cl)ccc1C(=O)O`, the Potency result in [1], in assay [2], in assay [9], in assay [7] and in assay [8] was “inactive” each time. Also, the outcome in assay [3], in assay [4], in [5] and in [6] was inactive.

Regarding `Cc1ccc([N+](=O)[O-])cc1Cl`, the Potency result in [1], in [2], in [9] and in assay [7] was “inactive” in each case. Also, the molecule was called inactive in [3], in assay [4], in assay [5] and in assay [6].

As to `C[C@@H]1CN(c2c(F)c(F)c3c(=O)c(C(=O)O)cn(C4CC4)c3c2F)C[C@H](C)N1`, the Potency entry in assay [10], in [2], in assay [9], in [7] and in assay [8] was “inactive” throughout. For the same molecule, the call in assay [3], in [4], in [5] and in assay [6] was inactive.

For the molecule `C=CC1CO1` (stereo not given), the Potency result in [1], in assay [2], in assay [9], in assay [7] and in assay [8] was “inactive” each time. Also, the outcome in assay [4], in [5] and in assay [6] was inactive.

In the case of `CN(C)Cc1ccccc1`, the Potency result in assay [1], in [2], in assay [9], in assay [7] and in [8] was “inactive” each time. Moreover, the call in assay [3], in assay [4], in [5] and in assay [6] was inactive.

Regarding `OCC(CBr)(CBr)CBr`, the Potency result in assay [1], in [2], in assay [9] and in assay [7] was “inactive” each time. Further, the outcome in [4], in assay [5] and in [6] was inactive.

`Nc1ccc2ccccc2c1S(=O)(=O)O`: the Potency entry in [1], in [2], in assay [9], in [7] and in [8] was “inactive” each time. In addition, the call in assay [3], in assay [4], in assay [5] and in assay [6] was inactive.

With `COc1ccccc1N1CCN(CCCNc2cc(=O)n(C)c(=O)n2C)CC1`, the Potency result in assay [1], in assay [2], in assay [9], in [7] and in assay [8] was “inactive” each time. Moreover, the molecule was classed as inactive in [4], in assay [5] and in [6].

Turning to `FC(F)(F)C(F)(F)C(F)(F)C(F)(F)C(F)(F)C(F)(F)C(F)(F)C(F)(F)Br`, the Potency entry in assay [1], in [2], in assay [9], in assay [7] and in assay [8] was “inactive” in each case. Besides, the molecule was called inactive in assay [3], in assay [4], in assay [5] and in assay [6].

As for `ClC(Cl)Cl`, the Potency entry in assay [1], in assay [2], in assay [9], in assay [7] and in [8] was “inactive” in each case. In addition, the call in [3], in [4], in assay [5] and in assay [6] was inactive.

Consider `CC(=O)N(CC(O)CN(C(C)=O)c1c(I)c(C(=O)NCC(O)CO)c(I)c(C(=O)NCC(O)CO)c1I)c1c(I)c(C(=O)NCC(O)CO)c(I)c(C(=O)NCC(O)CO)c1I` (stereo not given), for which the Potency entry in [10], in assay [2], in [9], in [7] and in [8] was “inactive” throughout. In addition, in [3], the fluorescence, relative to Rose Bengal is 0.142% [at 18.6 µM]. The fluorescence, % of fluorescein control in assay [4] is 0.0792% [at 18.6 µM]. The fluorescence, % of triamterene in assay [5] is 0.0832% [at 18.6 µM]. Also, the fluorescence, % of fluorescent control in [6] is -0.003% [at 18.6 µM].

In the case of `CO[Si](C)(C)OC`, the Potency entry in assay [1], in assay [2], in [9] and in assay [7] was “inactive” each time. In addition, the result in assay [3], in assay [4], in assay [5] and in [6] was inactive.
